# Bioassay records from PubChem BioAssay.
# A selection: hits, their analogues and other compounds. The true share with any hit is near 1.8%.
# Mcl1 Bid PPI – Mcl-1/Bid interaction inhibition | Q07820 | TR-FRET Mcl-1/Bid-Dy647 peptide binding, 1536-well | inhibition, % at 21.7 µM | 0.97% of 220,000 active | AID 1021;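 active = compounds that cut the binding signal by more than half at the single screening dose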;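 note: His-tagged Mcl-1 with europium anti-His antibody binding Bid BH3 peptide; 0% = Mcl-1 plus peptide wells and 100% = peptide-only wells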
# Mcl-1 Bim block – inhibitors of Bim-Mcl-1 interaction, human; Bead-based flow cytometry, Bim peptide-Mcl-1 binding; inhibition, % at 10 µM; 0.1% of 190,000 active; AID 1009; in the data active = inhibition above about 40%;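 note: 0% = no compound tracer wells and 100% = peptide blocker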
# TLR9-MyD88 inh – blocks human TLR9 binding to MyD88; Q9NR96+Q99836; AID 504734; 0.21% of 340,000 active; CHO BLA complementation TLR9-MyD88, CCF4 FRET ratio; inhibition, % at 4.98 µM;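 active = inhibition above the mean over all tested compounds plus 3 SD, cut at about 21% in these data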;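 note: 0% = DMSO only wells and 100% = clavulanate BLA inhibitor control wells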
# Mcl1-Noxa inh – disrupts binding of human Mcl-1 to Noxa peptide. Q07820. TR-FRET Mcl-1/Noxa peptide binding, 2 h. inhibition, % at 21.7 µM. 1.5% of 220,000 active. AID 1022;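 active = compounds that cut the protein-peptide binding signal by more than 50% relative to plate controls in a single-dose test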;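 note: His-tagged Mcl-1 with rhodamine Noxa BH3 peptide and terbium anti-His antibody; 0% = Mcl-1 plus Noxa peptide wells and 100% = peptide-only wells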
# TLR4-MyD88 BLA – blocks binding of human TLR4 to MyD88. inhibition, % at 8.4 µM. 0.18% of 200,000 active. AID 861. HeLa CL3-4 TLR4/MyD88 BLA complementation, FRET ratio. O00206+Q99836; in the data active = inhibition above about 25%;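 note: 0% = vehicle and 100% = reference inhibitor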
# NOD2 RIPK2 PPI – NOD2-RIPK2 protein interaction inhibition | O43353 | CHO BLA complementation NOD2-RIPK2, CCF4 ratio | inhibition, % at 4.98 µM | 0.38% of 360,000 active | AID 624267; in the data active = inhibition above about 21%;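 note: 0% = vehicle only and 100% = reference blocker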
# Target sequence (O43353 whole entry, looked up): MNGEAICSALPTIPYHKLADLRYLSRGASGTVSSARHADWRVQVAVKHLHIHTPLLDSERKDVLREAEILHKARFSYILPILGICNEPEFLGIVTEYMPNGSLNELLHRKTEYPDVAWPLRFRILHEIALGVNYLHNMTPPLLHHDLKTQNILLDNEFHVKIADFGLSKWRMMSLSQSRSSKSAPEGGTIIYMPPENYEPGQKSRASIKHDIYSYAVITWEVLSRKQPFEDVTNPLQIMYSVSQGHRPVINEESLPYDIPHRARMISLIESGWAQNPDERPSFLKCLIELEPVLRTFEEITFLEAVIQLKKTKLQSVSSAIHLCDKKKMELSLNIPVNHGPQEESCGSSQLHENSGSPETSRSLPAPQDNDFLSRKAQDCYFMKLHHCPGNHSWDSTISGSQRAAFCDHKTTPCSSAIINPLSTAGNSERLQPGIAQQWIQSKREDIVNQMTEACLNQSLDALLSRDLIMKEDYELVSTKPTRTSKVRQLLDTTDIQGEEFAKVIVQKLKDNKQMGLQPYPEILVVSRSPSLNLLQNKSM
# The depositor's hits bear a star; . = no result given.
SMILES,Mcl1 Bid PPI,Mcl-1 Bim block,TLR9-MyD88 inh,Mcl1-Noxa inh,TLR4-MyD88 BLA,NOD2 RIPK2 PPI
Cc1ccc(S(=O)(=O)N2CCN(C(=O)Cn3nc(C)c([N+](=O)[O-])c3C)CC2)cc1,.,.,4.9,.,.,5.9
Cc1ccc(C(=O)NNC2=Nc3cccc4cccc2c34)cc1,19.8,-5.0,-3.1,67.1*,-9.0,-3.2
CC1=C(C#N)C(=O)NC(=O)/C1=C/c1ccc(-c2ccc(S(N)(=O)=O)cc2)o1,-37.7,2.0,4.9,87.1*,10.1,-3.3
CC1(C)Oc2ccc3ccc(=O)oc3c2C[C@H]1O,83.1*,.,2.6,-7.9,.,9.5
O=C(COc1ccccc1)NC(=S)Nc1cccc([N+](=O)[O-])c1,-12.9,-2.0,12.5,5.1,16.4,6.6
O=C(Nc1nc2ccccc2s1)c1cc(-c2ccco2)nc2ccccc12,62.6*,-3.0,4.9,58.6*,16.5,-6.6
Cc1ccc(C(=O)NNc2c3ccccc3nc3ccccc23)cc1,11.8,.,-5.4,81.2*,.,-13.6
O=c1cc(-c2ccc([N+](=O)[O-])cc2)nc2cc(-c3ccc(Cl)cc3)[nH]n12,86.7*,-4.0,.,96.7*,-1.0,.
Cc1ccc2nc(Br)c3c(c2c1)OC(CBr)C3 (stereo not drawn),.,.,-8.3,.,.,-7.6
Cc1cc(N=Nc2ccc(C)c(N=Nc3cc(C)c(N)cc3N)c2)c(N)cc1N,-134.6,.,2.6,60.1*,.,4.5
CCCN1CCC(NC(=S)Nc2ccc(C(=O)OCC)cc2)CC1,84.3*,-5.0,-10.1,0.2,-6.3,1.7
CCOc1ccc2nc(N3C(=O)/C(=C/c4ccc(Cl)cc4)NC3=S)sc2c1,93.0*,-5.0,6.6,86.2*,17.2,2.9
Cc1nc(NC(=O)CSC2=NCCS2)sc1C(=O)N(C)C,.,.,3.5,.,.,9.4
COc1ccc(OC)c(CCNC(=O)CN2C(=O)COc3ccc(S(=O)(=O)N4CCOCC4)cc32)c1,.,.,-10.2,.,.,-7.3
CCOc1ccc(NC(=S)NN2C(C)CCCC2C)cc1 (stereo not drawn),57.1*,-8.0,0.2,25.2,14.9,-1.0
COc1ccc(CCNc2ncnc3c2[nH]c2cc(OC)c(OC)cc23)cc1OC,-7.7,.,0.1,65.7*,.,-15.0
COc1ccc(N2Cc3cccc(C(=O)NC(C)CCc4ccco4)c3C2=O)cc1 (stereo not drawn),-10.3,-1.0,5.1,64.8*,2.0,2.5
Cc1cc(C(=O)COC(=O)CCc2nc3ccccc3s2)c(C)n1C,-43.8,0.0,1.7,59.1*,9.1,5.9
CCN(CC)C(C)C#CCC(c1ccccc1)c1ccccc1 (stereo not drawn),-11.8,.,.,-8.2,.,.
C=CCOc1ccc(C[C@H](N)C(=O)NC[C@H]2O[C@@H](n3ccc(N)nc3=O)[C@H](O)[C@@H]2O)cc1,.,.,2.7,.,.,4.1
Oc1ccc(Nc2nc(-c3ccc4ccccc4c3)cs2)cc1,25.4,-5.0,12.4,47.9,2.6,0.5
O=C(COc1ccccc1)NC(=S)Nc1ccc2c(c1)Cc1ccccc1-2,-33.6,13.0,14.6,52.2*,-2.6,1.5
O=C(NC1CCCC1)c1csc2c1CCCC2,100.0*,3.0,5.7,10.9,-19.4,-11.1
CCOC(=O)C1=C(c2ccccc2)NC(=O)NC1c1ccc(N(C)C)cc1 (stereo not drawn),0.0,-1.0,-5.6,61.1*,-0.8,-8.2
O=C1Nc2ccccc2SC(c2ccccc2)C1O (stereo not drawn),62.7*,1.0,-0.8,104.1*,2.2,7.3
CN(C)c1oc(/C=C/c2cccs2)nc1S(=O)(=O)c1ccccc1,.,.,-1.4,.,.,-13.8
O=[N+]([O-])c1ccc(-c2nc(NCc3ccccc3)c3ccccc3n2)cc1,39.3,-6.0,2.6,56.3*,-1.5,-7.3
CCN1C(=O)/C(=C2\SC(=S)N(NC(=O)c3ccccc3O)C2=O)c2ccccc21,-68.7,.,7.5,65.4*,.,-5.7
CN(C)CCNC(=O)c1cccc(-c2cnc3c(NC=O)cc(-c4ccc(F)cc4)cn23)c1,.,.,.,.,.,5.8
O=c1cc(-c2cccs2)oc2ccc(Cl)cc12,-24.2,-3.0,-3.7,1.7,5.5,-11.4
